PubChem BioAssay AID720565 (National Center for Advancing Translational Sciences (NCATS), 2013)
Where “and” joins values, the source holds several entries; their conditions need not be identical. Equal values may be shown once. Results filed as inconclusive are left out. Unmarked numbers belong to inactive results. Calls of active or inactive are those of the source. Calls come from the whole dose curve; as a rule, active = well fitted activation curve with a large enough effect; inconclusive = small, poorly fitted or top-dose-only effect; inactive = no such curve, though single readings can be large or run the other way.

Assay: qHTS for small molecules that induce genotoxicity in ELG1 expressing cells: Confirmatory Assay for Cherry-picked Compounds; note: nearly all actives have a fitted effect of over 35% in size; for activation: % of control where 0% means no effect
Conditions: ELG1-luciferase reporter cells, luminescence, 16 h; series mostly up to 46.1 µM; activation: at the top concentration
Summary of the method: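 Activation readout: ONE-Glo luciferase signal from ELG1 reporter cells, 2,000 per well, after 16 hr compound incubation at 37 C. Increased ELG1-driven luminescence reflects genetic stress.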
Potency is the fitted concentration of half-maximal effect.

SMILES | Potency | activation [%]
CCCC(=O)Oc1ccc2[nH]c(C(=O)c3cc4ccccc4[nH]3)cc2c1 | 6.28 µM (active) | –
CCOc1ccc2oc(C(=O)Nc3nccs3)c(C)c2c1 | 2.23 µM (active) | –
COc1cccc(CNC(=O)C2CCCN(c3nn4c(=O)cc(C)nc4s3)C2)c1 (stereo not drawn) | – | -15.2
Fc1ccccc1-c1nc(-c2ccc(-c3nn[nH]n3)cc2)no1 | 7.91 µM (active) | –
c1ccc(-c2cc3cc4c(cc3cn2)OCO4)cc1 | 2.81 µM (active) | –
Cc1sc(NC(=O)c2ccco2)c(C(c2cccnc2)N2CCN(c3ccc(F)cc3)CC2)c1C (stereo not drawn) | – | -16.3
O=C(CSc1nnc(-c2cccnc2)o1)Nc1ccccn1 | 9.12 µM (active) and 8.89 µM (active) | –
COc1ccc(-c2cc3cc(F)ccc3cn2)cc1 | 2.23 µM (active) | –
Oc1ccccc1-c1cc(-c2ccccc2)n[nH]1 | 2.23 µM (active) | –
COc1ccc(/C=C2\Oc3ccccc3C2=O)cc1 | 0.996 µM (active) | –
Cc1ccc(C)c(N2CCN(C(=O)CCc3nc(-c4cccc(Cl)c4)no3)CC2)c1 | 12.5 µM (active) | –
CC(/C=C/C(=O)NO)=C\[C@@H](C)C(=O)c1ccc(N(C)C)cc1 | 0.629 µM (active) | –
Cc1c(OCc2ccc([N+](=O)[O-])cc2)ccc2c3c(c(=O)oc12)CCC3 | 2.81 µM (active) | –
CCCCCn1ncc2c3sc(C)cc3n(C)c2c1=O | 12.5 µM (active) | –
Oc1cc(-c2ccc(N3CCCCC3)nc2)cc2cccnc12 | 25 µM (active) | –
O=C(N[C@H]1/C=C\[C@@H](O)CCCC1)OCc1ccccc1 | 9.96 µM (active) | –
CN(C)c1cccc(C(=O)NNC(=O)CN2C(=O)C3CC=CCC3C2=O)c1 (stereo not drawn) | 7.91 µM (active) | –
CN(C)c1ccc(-c2cc3ccccc3c(=O)o2)cc1 | 0.445 µM (active) | –
CNc1ccc(/C=C2\C=Cc3ccccc32)cc1 | 0.792 µM (active) | –

SMILES | Potency | activation [%]
COc1ccc(C2CC(c3ccncc3)=NN2c2ccc(S(N)(=O)=O)cc2)cc1 (stereo not drawn) | 17.7 µM (active) | –
O=C(CSc1nnc(-c2ccc(O)cc2)o1)Nc1ccccc1 | 5 µM (active) | –
Cc1ccccc1-c1nnc(SCC(=O)Nc2cccnc2Cl)o1 | 3.15 µM (active) | –
CC(=O)Nc1ccc(SCC(=O)c2cc(C)n(Cc3cccs3)c2C)cc1 | 1.12 µM (active) | –
COc1cccc(NC(=O)CSc2nnc(-c3ccc(C)cc3)o2)c1 | 14.1 µM (active) | –
Cc1ccc(C(=O)NN=CC(=O)c2ccccc2)c(C)c1 | 6.28 µM (active) | –
O=C(CSc1nnc(-c2csc3c2CCCC3)o1)Nc1ccccc1 | 575 nM (active) and 561 nM (active) | –
CN(C)c1ccc(C(=O)OCC(=O)c2ccc[nH]2)cc1 | 14.1 µM (active) | –
CN(C)c1cccc(-c2ccnc(N3CCC(C(N)=O)CC3)n2)c1 | 0.5 µM (active) | –
O=c1nc2sc3ccccc3n2c(=O)n1-c1cccc(Cl)c1 | 5 µM (active) | –
Cc1ccc2nc(-c3ccc(C)c(NC(=O)COc4ccc(Br)cc4)c3)oc2c1 | 2.5 µM (active) | –
COc1cccc2c1C(=O)/C(=C\c1ccc(N(C)C)cc1)C2 | 3.15 µM (active) | –
COc1ccccc1/C=C/c1nc2ccccc2s1 | 3.97 µM (active) | –
COc1ccccc1NC(=O)CSc1nnc(-c2ccccc2)o1 | 2.5 µM (active) | –
COc1cc(OC)cc(-c2cc3cc4c(cc3cn2)OCO4)c1 | 5.6 µM (active) | –
Cc1ccc(NC(=O)c2ccc(OC(=O)c3ccco3)cc2)cc1 | 11.5 µM (active) and 14.1 µM (active) | –
COc1ccc(-c2nnc(SC(C)C(=O)Nc3cccc(Cl)c3)o2)cc1 (stereo not drawn) | 12.5 µM (active) | –
Cc1ccc(NC(=O)c2ccc(OC(=O)c3cc4ccccc4o3)cc2)cc1 | 8.89 µM (active) | –
CCOC(=O)c1cc(-c2cc(OC)c(OC)c(OC)c2)nc2c1c(=O)[nH]c(=O)n2Cc1ccccc1 | 25 µM (active) | –
